{
  "source": "PubChem BioAssay (EPA / NIEHS)",
  "note": "Several values for one entry are separate records, joined by “and”; a condition that tells them apart may be missing. Identical values can stand only once. More than one record can exist for a structure, and the calls need not agree. Activity calls are given as the source filed them. Rule for the calls: active = hit-call score of the fitted dose curve at least 0.9, where 1 is the maximum; inactive = score below 0.9.",
  "data": [
    {"read-out": "Glutathione S-transferase M3 (GSTM3), GSTM3 (gene 2947)", "assay": "LTEA_HepaRG_GSTM3: Life Technologies and Expression Analysis (LTEA) Assay for Glutathione S-transferase M3 (GSTM3) using HepaRG (AID 2283501)", "conditions": "mRNA level, 48 h; actives raise or lower the signal", "procedure,_shortened": "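Differentiated HepaRG cells in serum-free induction medium were exposed in duplicate for 48 h to 8 half-log concentrations up to 100 uM in 0.5% DMSO. GSTM3 mRNA was measured by TaqMan qRT-PCR, normalized to ACTB/GAPDH/POLR2A, and fitted bidirectionally versus DMSO.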", "values": [
      {"smiles": "N#Cc1cc(Br)c(O)c(Br)c1", "AC50": "10.7 µM (active)"},
      {"smiles": "CCOC(=O)C(Cl)Cc1cc(-n2nc(C)n(C(F)F)c2=O)c(F)cc1Cl", "note": "(configuration not stated)", "outcome": "inactive"},
      {"smiles": "CC(C)Oc1cc(-n2nc(C(C)(C)C)oc2=O)c(Cl)cc1Cl", "outcome": "inactive"},
      {"smiles": "COc1nc(NC(C)C)nc(NC(C)C)n1", "outcome": "inactive"},
      {"smiles": "C=CCC1=C(C)C(OC(=O)C2C(C=C(C)C)C2(C)C)CC1=O", "note": "(configuration not stated)", "outcome": "inactive"},
      {"smiles": "CCc1nn(C)c(C(=O)NCc2ccc(C(C)(C)C)cc2)c1Cl", "AC50": "4.76 µM (active)"},
      {"smiles": "COc1cnc(OC)n2nc(NS(=O)(=O)c3c(OCC(F)F)cccc3C(F)(F)F)nc12", "outcome": "inactive"},
      {"smiles": "CCOC(=O)CC(SP(=S)(OC)OC)C(=O)OCC", "note": "(configuration not stated)", "outcome": "inactive"},
      {"smiles": "Cc1cc(Cl)ccc1OCC(=O)O", "outcome": "inactive"},
      {"smiles": "COP(=S)(OC)Oc1nc(Cl)c(Cl)cc1Cl", "outcome": "inactive"},
      {"smiles": "CO/C=C(/C(=O)OC)c1ccccc1Oc1cc(Oc2ccccc2C#N)ncn1", "AC50": "83.1 µM (active)", "outcome": "inactive"},
      {"smiles": "CNC(=O)ON=CC(C)(C)SC", "outcome": "inactive"},
      {"smiles": "CC(Oc1ccc(Cl)cc1Cl)C(=O)O", "note": "(configuration not stated)", "outcome": "inactive"},
      {"smiles": "CCCCNC(=O)OCC#CI", "outcome": "inactive"},
      {"smiles": "COC(=O)c1ccccc1C(=O)OC", "outcome": "inactive"},
      {"smiles": "CN(C)C(=S)SSC(=S)N(C)C", "outcome": "inactive"},
      {"smiles": "CCCCC(CC)COC(=O)c1ccccc1C(=O)OCC(CC)CCCC", "note": "(configuration not stated)", "outcome": "inactive"},
      {"smiles": "C=CCC1=C(C)[C@@H](OC(=O)[C@@H]2[C@@H](C=C(C)C)C2(C)C)CC1=O", "outcome": "inactive"},
      {"smiles": "CON(C)C(=O)Nc1ccc(Cl)c(Cl)c1", "outcome": "inactive"},
      {"smiles": "C#CCOS(=O)OC1CCCCC1Oc1ccc(C(C)(C)C)cc1", "note": "(configuration not stated)", "AC50": "29.7 µM (active)"},
      {"smiles": "CS/C(C)=N/OC(=O)N(C)SN(C)C(=O)O/N=C(\\C)SC", "outcome": "inactive"},
      {"smiles": "CCCN(CCC)c1c([N+](=O)[O-])cc(S(N)(=O)=O)cc1[N+](=O)[O-]", "outcome": "inactive"},
      {"smiles": "Oc1ccccc1-c1ccccc1", "outcome": "inactive"},
      {"smiles": "COC(=O)C(C)Oc1ccc(Oc2ccc(Cl)cc2Cl)cc1", "note": "(configuration not stated)", "outcome": "inactive"},
      {"smiles": "O=C(O)c1nc(Cl)ccc1Cl", "outcome": "inactive"}
    ]},
    {"read-out": "Heat shock 70 kDa protein 1 (HSPA1A), gene 3303", "assay": "LTEA_HepaRG_HSPA1A: Life Technologies and Expression Analysis (LTEA) Assay for Heat shock 70 kDa protein 1 (HSPA1A) using HepaRG (AID 2283502)", "conditions": "mRNA level, 48 h; actives raise or lower the signal", "procedure,_shortened": "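Human HepaRG cells in serum-free induction medium were exposed in duplicate for 48 h to 8 half-log concentrations, highest 100 uM, in 0.5% DMSO. HSPA1A mRNA read by TaqMan qRT-PCR, normalized to ACTB, GAPDH, POLR2A, fitted bidirectionally against DMSO.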", "values": [
      {"smiles": "N#Cc1cc(Br)c(O)c(Br)c1", "AC50": "10.6 µM (active)"},
      {"smiles": "CCOC(=O)C(Cl)Cc1cc(-n2nc(C)n(C(F)F)c2=O)c(F)cc1Cl", "note": "(configuration not stated)", "outcome": "inactive"},
      {"smiles": "CC(C)Oc1cc(-n2nc(C(C)(C)C)oc2=O)c(Cl)cc1Cl", "outcome": "inactive"},
      {"smiles": "COc1nc(NC(C)C)nc(NC(C)C)n1", "outcome": "inactive"},
      {"smiles": "C=CCC1=C(C)C(OC(=O)C2C(C=C(C)C)C2(C)C)CC1=O", "note": "(configuration not stated)", "outcome": "inactive"},
      {"smiles": "CCc1nn(C)c(C(=O)NCc2ccc(C(C)(C)C)cc2)c1Cl", "AC50": "9.92 µM (active)"},
      {"smiles": "COc1cnc(OC)n2nc(NS(=O)(=O)c3c(OCC(F)F)cccc3C(F)(F)F)nc12", "AC50": "50 µM (active)"},
      {"smiles": "CCOC(=O)CC(SP(=S)(OC)OC)C(=O)OCC", "note": "(configuration not stated)", "outcome": "inactive"},
      {"smiles": "Cc1cc(Cl)ccc1OCC(=O)O", "outcome": "inactive"},
      {"smiles": "COP(=S)(OC)Oc1nc(Cl)c(Cl)cc1Cl", "outcome": "inactive"},
      {"smiles": "CO/C=C(/C(=O)OC)c1ccccc1Oc1cc(Oc2ccccc2C#N)ncn1", "AC50": "83.4 µM (active)", "outcome": "inactive"},
      {"smiles": "CNC(=O)ON=CC(C)(C)SC", "outcome": "inactive"},
      {"smiles": "CC(Oc1ccc(Cl)cc1Cl)C(=O)O", "note": "(configuration not stated)", "outcome": "inactive"},
      {"smiles": "CCCCNC(=O)OCC#CI", "AC50": "50 µM (active)"},
      {"smiles": "COC(=O)c1ccccc1C(=O)OC", "outcome": "inactive"},
      {"smiles": "CN(C)C(=S)SSC(=S)N(C)C", "outcome": "inactive"},
      {"smiles": "CCCCC(CC)COC(=O)c1ccccc1C(=O)OCC(CC)CCCC", "note": "(configuration not stated)", "outcome": "inactive"},
      {"smiles": "C=CCC1=C(C)[C@@H](OC(=O)[C@@H]2[C@@H](C=C(C)C)C2(C)C)CC1=O", "outcome": "inactive"},
      {"smiles": "CON(C)C(=O)Nc1ccc(Cl)c(Cl)c1", "outcome": "inactive"},
      {"smiles": "C#CCOS(=O)OC1CCCCC1Oc1ccc(C(C)(C)C)cc1", "note": "(configuration not stated)", "AC50": "27.2 µM (active)"},
      {"smiles": "CS/C(C)=N/OC(=O)N(C)SN(C)C(=O)O/N=C(\\C)SC", "outcome": "inactive"},
      {"smiles": "CCCN(CCC)c1c([N+](=O)[O-])cc(S(N)(=O)=O)cc1[N+](=O)[O-]", "AC50": "70.7 µM (active) and 75.6 µM (active) and 50 µM (active)"},
      {"smiles": "Oc1ccccc1-c1ccccc1", "outcome": "inactive"},
      {"smiles": "COC(=O)C(C)Oc1ccc(Oc2ccc(Cl)cc2Cl)cc1", "note": "(configuration not stated)", "outcome": "inactive"},
      {"smiles": "O=C(O)c1nc(Cl)ccc1Cl", "outcome": "inactive"}
    ]}
  ]
}
